According to PubChem BioAssay AID1347426 (Functional Genomics Laboratory (NCATS/FGL), 2020):
Hit rate of the full screen: of about 31,000 sequences, about 1,400 (4.5%) were called active.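 Rule for the calls: active = median seed-adjusted z-score above 1 or below -1; inactive = the rest.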 The entries come from a sample that favours actives as a whole.

assay: Novel Modifiers of Survival Motor Neuron (SMN) Protein: Gene Identification via Genome-wide siRNA Screen; conditions: HEK293T SMN2-luciferase reporter, siRNA knockdown, 72 h; actives lie on both sides;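 note: luminescence tracks full-length SMN protein made from the SMN2 reporter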
Procedure, shortened: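 HEK293T cells stably carrying an SMN2 promoter/splicing cassette–luciferase reporter were reverse-transfected with 1 pmol siRNA per well (druggable-genome library, 3 siRNAs per gene) and grown 72 h at 37 °C. Luminescence, normalized to negative-control siRNA and log10-transformed, was scored as MAD.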

Row | Sequence | median seed-adjusted z-score
1 | AAAUGCAAUUCAAGCCUUUTT against GFRA1 | 0.125 (inactive)
2 | AAGAGUCAGUUUUCAGAUATT against CHID1 | 0.199 (inactive)
3 | CAAGGUAUUAUGCAACGUATT against FLG | 0.221 (inactive)
4 | CGAGAUCUCAAGUCUAACATT against ARAF | 0.535 (inactive)
5 | GUACCUAAGUUGGAGCUGATT against TRPT1 | -0.671 (inactive)
6 | GGAAGGCUUUUAGCAAUGATT against ZNF570 | 0.662 (inactive)
7 | GCAGACUCUCGACAUCCGATT against MAFK | 1.73 (active)
8 | GGUCUGGAGAAGGUGCAUATT against ANGPTL4 | 1.37 (active)
9 | GGAUGUUGAUGAAGGCAAATT against LDHAL6A | -0.15 (inactive)
10 | GGAUCUCAUGCACAUCUCATT against PLA2G6 | -0.123 (inactive)
11 | GCGUCGUGGUCAUGAACAATT against PIP5K1C | -0.13 (inactive)
12 | CCAAGAAACUGCGAGACAATT against CNGA2 | -0.0447 (inactive)
13 | AGUACUUCCUGACGAUGGATT against CST6 | -0.237 (inactive)
14 | GGGCAAAGCGAAACGCAAATT against ZNF536 | -0.295 (inactive)
15 | GCCUCCCAGAUGAUCGUCATT against SLC6A13 | 0.267 (inactive)
16 | GUAUUAUUUUCGUACACGATT against RABL3 | 0.843 (inactive)
17 | CUUGAUGACUCUAAACCUATT against RUNX2 | 0.335 (inactive)
18 | GAAACCAUCCAAUCCAAGATT against TXNDC2 | -1.29 (active)
19 | GACCUGAUGUGGACCCAGATT against MIOX | 0.14 (inactive)
20 | GAUCCAUACUUGGAUGAUATT against PAIP1 | -0.0178 (inactive)
21 | CUUGCAAUGUCGAAGCUUATT against CDH8 | 0.169 (inactive)
22 | CCAUCGCCUUGAAGGAGAATT against RNF31 | -0.687 (inactive)

Row | Sequence | median seed-adjusted z-score
23 | GAACUUAGCUAAAUUGACUTT against BCHE | 0.117 (inactive)
24 | GAUUGAUGGGUGUAAGAAATT against SMS | 0.186 (inactive)
25 | GAGAUGCGCAAAUUCACUCTT against IP6K2 | -0.193 (inactive)
26 | CCAAAGAUAUCGGACCCUATT against PI4K2A | -0.486 (inactive)
27 | GCGAAUUCAUAAGUCCAUUTT against MTMR9 | 0.133 (inactive)
28 | GCUCAAAGGUCUCACCUGCTT against SLC35A2 | 1.06 (active)
29 | GCCGUUACCAUGGAACUUUTT against GSPT2 | 0.846 (inactive)
30 | GGAUGAGUACAGAUUUACATT against CLPX | -0.0436 (inactive)
31 | GGACUUUGGUGUGAAUGAATT against ANXA1 | -0.114 (inactive)
32 | GGUCAUAGGUUUUGGAUCUTT against HIATL1 | 0.327 (inactive)
33 | GCGACUCCUAGAGAACAAATT against LSG1 | 1.31 (active)
34 | CGUGUCCUGUCUGAACCAATT against ESCO2 | 0 (inactive)
35 | AAGCAUAAUUUGUACAGCUTT against NMNAT1 | 0.22 (inactive)
36 | ACCUGGUGGUGUCAACUCATT against PTOV1 | 0.115 (inactive)
37 | GCUUCUACCUUUACACGGATT against PDE1A | 0 (inactive)
38 | GCAACAACCUGAUUAAGGATT against MED24 | -2.3 (active)
39 | CAGUGCAACCUGGAGAGAATT against NRBP2 | 0.093 (inactive)
40 | GGACAUGUUCUACUCUUCATT against LRP5 | -1 (active)
41 | GAAUGGUCCUAAAACACCATT against NFE2L2 | -0.596 (inactive)
42 | GGUCUGUACUGGGAUUCAUTT against PKD2L2 | -0.0723 (inactive)
43 | CAUCCACACUGCAAUGAUATT against PILRB | 0.0351 (inactive)
44 | GUCCUAUCACCGUAUCUUATT against SF3B4 | -2.56 (active)

Row | Sequence | median seed-adjusted z-score
45 | CGAGAAUGACUAUCUUCAATT against STK32C | -0.311 (inactive)
46 | GAACGUAGAAUGAAAGUAATT against PSMC1 | -2.23 (active)
47 | CCUCGACUAUUUUAAGACATT against UBA1 | 1.34 (active)
48 | GAGUCGAGUUUGAUGAAGATT against GSTA4 | -0.848 (inactive)
49 | CUAUGAGGAAUGUCGCAGATT against XPO1 | 1.12 (active)
50 | UCAACUGACUCAUACCUGUTT against KCNMB1 | -0.465 (inactive)
51 | GAACCACAAGGAGAAGUUUTT against PSMC3 | -0.701 (inactive)
52 | ACUUCAAGCUCCUAAGCCATT against HBA1 | -1.03 (active)
53 | UCAUCGGCGUGAUCGUGUATT against CACNG8 | 0.214 (inactive)
54 | GAAUGGAGAGAGAAUUGAATT against B2M | -0.367 (inactive)
55 | GCCCACAUGUUUAAGGACATT against KCTD9 | 1.31 (active)
56 | GCUAUUGAGUUUGCCCAAATT against ADHFE1 | 0.418 (inactive)
57 | CCAUCUGUUUGAACUUAGATT against TLR5 | 0 (inactive)
58 | CGGAAAAUCAGCAACAUCATT against EPS8L2 | -0.497 (inactive)
59 | AAGUGACUCUAGUCGUUUATT against REM2 | 0.109 (inactive)
60 | CCAGCUUGCUUGUGUAUAATT against PPP1R14A | 0.0124 (inactive)
61 | GGUUCAUACAGACUCUUAUTT against PJA2 | 0 (inactive)
62 | CAUGCUCGUGGGUAACAAATT against RAB25 | -0.04 (inactive)
63 | GAACUGGGCGAGUAUUACATT against SUPT5H | -4.02 (active)
64 | CAUCCAUUAUGACCUGCUATT against ACO2 | -1.57 (active)
65 | CAACCUUCCUCGGACUAAUTT against SLC26A2 | -1.25 (active)
66 | AGCACAAGGUGGAACCGGUTT against CYGB | -0.34 (inactive)

Row | Sequence | median seed-adjusted z-score
67 | GUACAGGGAGCAGAUCAAATT against HRAS | -0.85 (inactive)
68 | GUGUUUUUGUAGUUACCUATT against TSEN34 | 0.918 (inactive)
69 | GCAUUUGGAUGGAUCAUGUTT against CD163 | 0.021 (inactive)
70 | GGUCAAAUCAGCAAAGGUUTT against RNF25 | -0.0826 (inactive)
71 | GGGCUGGAAUUACUAUGGATT against CCNH | -0.659 (inactive)
72 | GAAGGACCCAGAUCUCUUUTT against ADCK1 | -0.177 (inactive)
73 | AUAUAUUGCUUGGAGAUGATT against STK16 | 0.113 (inactive)
74 | GGCUGUUUGUGAUGGAUAATT against GALNT2 | 0.0798 (inactive)
75 | GCAUCUACGUGGGUAACUUTT against SFRS1 | -1.66 (active)
76 | GAGUACAUGUACUACCUGATT against RFX1 | 0.818 (inactive)
77 | GCGACUUCAUGAUAGCAUATT against CAMK2D | 0.0676 (inactive)
78 | GAACAUGUCUUUAACGGAUTT against TJP2 | 0.0668 (inactive)
79 | GGACAAACACGGACAGUAUTT against EPHB4 | -0.143 (inactive)
80 | CGGACGAAGAGAUUGGGAATT against DRAP1 | 1.08 (active)
81 | GAAAUAUACUUCAGAUUCATT against SP2 | -0.617 (inactive)
82 | GUAUGCGACUGGGAUCUUATT against HP | 0 (inactive)
83 | GGUCCGCAAAGGCUUCUGATT against VWA1 | 0.289 (inactive)
84 | GCUCAUAGGUAAGAAUUGUTT against NUBP1 | -0.0975 (inactive)
85 | GCUUGUAGCUCUUAAGGUUTT against PPP2CA | 0.731 (inactive)
86 | GAAUAUUCCUAUAGUGAUATT against MYOZ2 | 0.315 (inactive)
87 | GCAGAGUGCUUCCCAGUGATT against JRK | -0.624 (inactive)
88 | GGUAAACGAGAUCAACUUUTT against DVL3 | -0.57 (inactive)

Row | Sequence | median seed-adjusted z-score
89 | AGGACAAGCUGAAAAUCCATT against ZBTB7C | 0.447 (inactive)
90 | CCUGGAGAGUUACUUUGAATT against CCL23 | -0.285 (inactive)
91 | CGACUCUGACACCACCAUATT against GOSR2 | -1.25 (active)
92 | CAGGUAUAUCAAUUUUUCATT against PRICKLE3 | 0.0332 (inactive)
93 | CGAAGUGAGUGAUAACAGUTT against RNF157 | 0.0197 (inactive)
94 | GGGUCCCUAUUAUCCAGCATT against BAT3 | 0.567 (inactive)
95 | GCAUCUAUGUAACAAAGAUTT against DLG4 | -0.498 (inactive)
96 | CAUGAAUCCUUUACAGCAATT against RALB | -0.534 (inactive)
97 | GGAUUUUAUUCUUCACCGUTT against RBMS3 | 0.0976 (inactive)
98 | GUAUCCAUGUGCAUUUUAATT against NT5E | 0.199 (inactive)
99 | GGACACCUGUGAACCGCAUTT against ARID3A | -1.11 (active)
100 | GCCGCCAAGUAAAGCCUUATT against HSPB1 | 0.693 (inactive)
101 | AAGACUCACUUGUUCAACATT against ZNF772 | 0.817 (inactive)
102 | CCUUGAUCCUCGACUGUAATT against COL5A1 | -0.00475 (inactive)
103 | GGCGGCAAGACGUAAGGAATT against SEMA3B | 0.000251 (inactive)
104 | GCUAAGUACAAAUCAUUCATT against FCN1 | 0.346 (inactive)
105 | GAAGAUGACAUGUACCGUATT against XPA | 2.03 (active)
106 | CAAUUCUUAUUGACUCAUATT against IFNA1 | -0.625 (inactive)
107 | CCGUCACUGAAGUCAAUAATT against CACNA1F | 0.22 (inactive)
108 | UGGAAUCUGUGGUAAAGAATT against HGS | 1.16 (active)
